Screening results: PubChem, National Center for Advancing Translational Sciences (NCATS)
An excerpt weighted towards active compounds, which were near 9.2% of everything screened.
Rab9 promoter act – qHTS Assay for Rab9 Promoter Activators; Potency, µM (top dose mostly 9.22 µM), for the others: at the top dose activation, negative = inhibition, most hits filed as activators; Huh7 Rab9 promoter-luciferase reporter, luminescence, 24 h; 2.8% of 320,000 active; further: % of control where 0% means no effect; nearly all actives have a fitted effect of over 60% in size
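Huh7 cells stably carrying Rab9 promoter–luciferase reporter, plated 1500 cells/well, compound added after 2 h and incubated 24 h at 37 °C; luciferase luminescence then read after 10 min with detection reagent.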
FLuc counter – qHTS profiling assay for firefly luciferase inhibitor/activator using purifed enzyme and Km concentrations of substrates (counterscreen for miR-21 project). purified FLuc, Km substrates, luminescence inhibition. 6.9% of 360,000 active. Luciferin 4-monooxygenase (Photinus pyralis), P08659. AID 588342, 2011. Potency, µM (highest dose often 57.5 µM), for the others: at the top dose activity change, negative = inhibition, most hits filed as inhibitors;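 further: plate controls were vehicle for no effect and reference inhibitor for full effect; nearly all actives have a fitted effect of over 55% in size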
Target sequence (P08659 whole entry, looked up): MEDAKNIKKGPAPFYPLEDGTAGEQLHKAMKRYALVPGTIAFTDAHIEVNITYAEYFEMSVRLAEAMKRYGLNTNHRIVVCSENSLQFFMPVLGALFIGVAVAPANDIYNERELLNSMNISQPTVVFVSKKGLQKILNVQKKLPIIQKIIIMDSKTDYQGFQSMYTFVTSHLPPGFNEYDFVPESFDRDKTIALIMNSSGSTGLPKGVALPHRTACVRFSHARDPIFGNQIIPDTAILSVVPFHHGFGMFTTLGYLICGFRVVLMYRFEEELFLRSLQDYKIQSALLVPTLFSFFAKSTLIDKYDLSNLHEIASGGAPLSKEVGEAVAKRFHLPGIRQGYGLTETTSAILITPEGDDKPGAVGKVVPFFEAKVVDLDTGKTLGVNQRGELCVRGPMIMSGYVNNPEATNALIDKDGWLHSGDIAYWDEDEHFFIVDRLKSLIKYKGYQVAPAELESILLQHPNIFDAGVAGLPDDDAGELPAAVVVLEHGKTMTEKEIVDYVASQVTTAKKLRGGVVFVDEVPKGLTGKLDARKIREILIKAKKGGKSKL
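Purified P. pyralis luciferase (10nM final) with 10uM D-luciferin and 10uM ATP (Km levels) in 50mM Tris acetate pH 7.5, 10mM Mg acetate, 0.01% Tween-20, 0.05% BSA; qHTS 6-point titration, ~60 µM downward; luminescence read.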
ELG1 DNA repair – qHTS screen for small molecules that inhibit ELG1-dependent DNA repair in human embryonic kidney (HEK293T) cells expressing luciferase-tagged ELG1; HEK293T ELG1-luciferase reporter, luminescence, 16 h; DNA damage induced by 5-fluorouridine; Potency, µM (titrated, usually from 46.1 µM), without a hit: top-dose activity change, negative = inhibition, usual class: inhibitors; 2.3% of 330,000 active; AID 504467, 2011; further: on the % scale 0 is the no-effect control and ±100 the full control effect; nearly all actives have a fitted effect of over 55% in size
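5-Fluorouridine DNA damage + compound/DMSO, 2,000 cells/well, 16 h, 37 °C/5% CO2. ONE-Glo, 30 min RT, luminescence. Readout = decrease in reporter signal.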
NPC1 promoter act – qHTS Assay for NPC1 Promoter Activators; Huh7 NPC1 promoter luciferase reporter, 24 h; AID 485313, 2010; Potency, µM (highest dose often 9.22 µM), for inactives: top-dose activation, usual class: activators; 2.4% of 320,000 active; further: % of control where 0% means no effect; nearly all actives have a fitted effect of over 60% in size
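In 1536-well qHTS, Huh7 cells harboring an NPC1 promoter–luciferase construct received compound for 24 h; activation was quantified by luminescence following luciferase reagent addition.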
SMN2 splice up – qHTS Assay for Enhancers of SMN2 Splice Variant Expression; HEK293 SMN2-luciferase splicing reporter, luminescence, 30-36 h; Potency, µM (doses to about 46.1 µM), without a hit: top-dose activity change, positive = activation, actives largely listed as activators; 2.8% of 210,000 active; AID 1458, 2008; further: % of control where 0% means no effect; nearly all actives have a fitted effect of over 55% in size
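HEK293 cells carry an SMN2 minigene-luciferase reporter in which exon 7 inclusion puts luciferase in frame. Cells were seeded at 2000 cells/well, attached for 10-12 hours, then exposed to compounds for 30-36 hours at 37C before ONE-Glo luminescence.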
ELG1 genotox – qHTS screen for small molecules that induce genotoxicity in human embryonic kidney (HEK293T) cells expressing luciferase-tagged ELG1 | HEK293T ELG1-luciferase reporter, luminescence, 16 h | Potency, µM (highest dose often 46 µM), inactives show at the top dose activity change, positive = activation, usual class: activators | 1.3% of 330,000 active | AID 504466, 2011; further: % of control where 0% means no effect; nearly all actives have a fitted effect of over 60% in size
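After overnight (16 hr) compound treatment at 37 °C, ELG1-luciferase HEK293T cells were lysed with ONE-Glo; luminescence quantified 30 min later at room temperature.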
An asterisk follows results filed as active; ? = inconclusive; · = not tested or not shown; [ ] = dose if it differs, or a comment. The call rests on the fitted dose curve; in most records, active means well fitted curve in the direction sought with a large enough effect; inconclusive means small, poorly fitted or top-dose-only effect, or another doubt; inactive means no such curve, though single readings can be large; an effect the other way counts as inactive or inconclusive. Potency means the concentration at half of the fitted maximal effect.

SMILES	Rab9 promoter act	FLuc counter	ELG1 DNA repair	NPC1 promoter act	SMN2 splice up	ELG1 genotox
Cc1cccc(C)c1Nc1nnc(SCc2nc3ccccc3s2)s1	25%	6µM*	?	6%	?	?
Fc1cccc(/C=N/Nc2nncc3ccccc23)c1	?	0.6µM*	?	0.32µM*	·	0.73µM*
Cc1ccc(-c2csc(NC(=O)c3ccc4c(=O)n5c(nc4c3)CCCCC5)n2)cc1	-7%	?	2.9µM*	-5%	·	-11%
COc1ccc(-c2cc(C(=O)N3CCCC3)c3ccccc3n2)cc1	?	4.3µM*	?	29%	·	5%[9.26 µM]
c1ccc(-c2ncc(-c3ccn[nH]3)s2)cc1	0.56µM*	3.4µM*	?	1.4µM*	2.8µM*	?
Cc1ccc(NC(=O)CCC(=O)c2ccc(Cl)s2)nc1	-2%	0%	?	-5%	·	0%
CCOC(=O)c1[nH]c(C)c(C(=O)NCc2ccc(C)cc2)c1C	-2%	3%	-2%	-1%	11%	1%
CN(CC(=O)Nc1cccc(F)c1)C(=O)/C=C/c1ccc2ccccc2n1	1%	-3%	-2%	-6%	·	-9%
COc1ccc(Nc2nc(C)c(-c3ccccc3)s2)cc1	4µM*	7.6µM*	?	?	?	?
OCCN1CCN(c2ncnc3scc(-c4ccc(F)cc4)c23)CC1	3%	-2%	?	4%	·	-12%
CCc1ccc(/C=N/NC(=O)c2ccccn2)cc1	0.13µM*	0.48µM*	?	0.45µM*	·	?
CCN1CCN(c2ccc(NC(=O)c3cccc(N4CCCC4=O)c3)cc2)CC1	3%	?	?	-1%	·	30%
C=C(C)CNC(=S)Nc1sc2c(c1C(=O)OCC)CC(C)(C)OC2	0%	-18%	-9%	2%	·	0%
C/C(=C\C(=S)Nc1ccccc1)Nc1ccc2ccccc2c1	14%	17µM*	?	16%	-2%	26%
CCOc1ccccc1CNC(=O)c1cc2oc3ccccc3c2n1CC	-1%	-8%	?	1%	?	-1%
O=C(OCc1cnc(Cl)s1)c1cccc(Cl)c1	8%	-1%	0%	-2%	·	-1%
O=C(Nc1nc2ccsc2c(=O)s1)C1CCC1	?	19µM*	?	?	·	?
CN(C)/C=N/c1sc2c(c1C(N)=O)CCCC2	1%	-5%	-9%	0%	-2%	8%
NC(=S)N/N=C/c1cn(-c2ccccc2)nc1-c1cccnc1	12%	6µM*	2%	15%	·	7%
Cc1ccc(S(=O)(=O)N[C@H](C(=O)OCn2nnc3ccccc3c2=O)C(C)C)cc1	-6%	1%	21µM*	0%	-45%	-8%
CCC(C(=O)Nc1cccc(C#N)c1)n1c(=O)c(-c2ccccc2NC(C)=O)nc2ccccc21 (stereo not given)	·	-11%	·	·	·	·
COc1ccccc1CCNC(=O)Cc1c(C)c2cc(Cl)c(O)cc2oc1=O	·	-19%	·	·	23%	·
Cc1nn(C)c(C)c1S(=O)(=O)N1CCC(C(=O)Nc2ccc3c(c2)OCCO3)CC1	20%	15µM*	?	11%	1%	18µM*
COc1ccc(-c2cc3ccc(O)c(CN4CCCCC4C)c3oc2=O)cc1OC (stereo not given)	·	-1%	·	·	·	·
CC(C)CCn1cnc2c(sc3nc4c(cc32)CSC(C)(C)C4)c1=O	0.63µM*	0.6µM*	?	1µM*	-5%	?
SMILES	Rab9 promoter act	FLuc counter	ELG1 DNA repair	NPC1 promoter act	SMN2 splice up	ELG1 genotox
Clc1ccc(-c2noc(CN3CCCCC3)n2)cc1	·	·	·	·	-3%[9.22 µM]	·
CC1CCN(S(=O)(=O)c2cc(C(=O)NCc3ccccc3)n(C)c2)CC1	·	-3%	·	·	·	·
NC(=O)CSc1cn(Cc2ccccc2)c2ccccc12	-3%	2%	-3%	0%	-34%	-1%
COc1ccc2[nH]c3c(c2c1)CC(C)NC3=O (stereo not given)	5%	-5%	?	24%	·	-11%
CCOC(=O)c1ccc(Nc2cnc3ccccc3n2)cc1	1.8µM*	2.4µM*	?	2.2µM*	13µM*	9.2µM*
Fc1cccc2sc(N3CCCCC3)nc12	?	19µM*	?	?	?	13µM*
Cc1sc2nc3ccc(N4CCCC4)nn3c(=O)c2c1C	17%	12µM*	-7%	?	·	2%
O=C(O)c1ccc(Nc2cnc3ccccc3n2)cc1	2.8µM*	13µM*	?	?	229%	?
Cc1ccccc1OCC(=O)NC(=S)Nc1cccc2cc(O)ccc12	5%	3%	12%	2%	·	0%
COc1ccc(NC(=O)c2ccc([N+](=O)[O-])o2)cc1	25%	?	?	23%	·	?
COc1cccc(C(=O)Cn2c(Br)nc3c2c(=O)n(C)c(=O)n3C)c1	-6%	7%	?	-3%	-36%	-1%
Cc1ccc2nc(NC(=S)NC(=O)c3ccco3)sc2c1	3.5µM*	0.48µM*	?	1.4µM*	11µM*	?
CC(C)(C)C(=O)Nc1ccccc1C(=O)OCC(=O)c1ccc2c(c1)OCCO2	3%	6.7µM*	-10%	-3%	-29%	-1%
O=C(O)c1cccc(CSc2nnc(Cc3ccccc3)o2)c1	?	19µM*	?	28%	16µM*	?
Cc1c(C(=O)OCC(=O)N2CCN(c3ccccc3)CC2)oc2ccccc12	·	·	?	·	·	-3%
CC(=O)CSc1ccc(-c2nc3cc(C)c(C)cc3[nH]2)cn1	-5%	-2%	-3%	-10%	·	0%
Cc1nc(N2CCCCC2)sc1C(=O)c1ccc(Cl)c([N+](=O)[O-])c1	-8%	-16%	18µM*	-9%	-1%	-5%
CN(C(=O)/C=C/c1cnc2ccccc2c1)C1CCCCC1	1.1µM*	4.3µM*	?	1.6µM*	3.2µM*	-1%
Cc1cccc(NC(=O)c2onc3c2CCCC3)n1	0.4µM*	0.76µM*	?	0.5µM*	·	0.92µM*
CCNc1c(NS(=O)(=O)c2ccc(Cl)s2)c(=O)oc2ccccc12	-4%	2%	-11%	-1%	·	1%
COCC(C)N=C1NN=C(c2ccc(NC(C)=O)cc2)CS1 (stereo not given)	?	?	?	26%	?	14%
